# Data from ChEMBL document CHEMBL4513146, “CO-ADD screening of Karazin Kharkiv National University (Ukraine) compounds”.
# Measured potencies and affinities stand elsewhere.
# Assays:
# Staphylococcus aureus = details: Concentration 32 ug.mL-1;; ASSAY_TEST Inhibition of Bacterial Growth; detection method Absorption (OD600); MEDIA CAMHB; plate type 384well; NBS; CORNING #3640; time 18 hr
# Escherichia coli = details: Concentration 32 ug.mL-1;; ASSAY_TEST Inhibition of Bacterial Growth; detection method Absorption (OD600); MEDIA CAMHB; plate type 384well; NBS; CORNING #3640; time 18 hr
SMILES,Inhibition (Staphylococcus aureus) [%],Inhibition (Escherichia coli) [%]
O=C(Cn1nc2c3cc(-c4ccc(F)cc4)nn3ccn2c1=O)Nc1ccccc1,-11.01,-1.34
Cc1cc(C)cc(Nc2nc(C)cc3nn(CC(=O)Nc4ccccc4)c(=O)n23)c1,4.32,-6.45
Cc1ccccc1N1CCN(c2nccn3c(=O)n(CC(=O)NCc4ccc(Cl)cc4)nc23)CC1,13.83,-3.79
CSc1cccc(NC(=O)Cn2nc3c(SCc4ccc(Cl)cc4)nccn3c2=O)c1,-9.65,-9.35
COc1ccc(-c2cc3c4nnc(SCC(=O)Nc5cccc(C#N)c5)n4ccn3n2)cc1,1.06,-0.96
CC(C)Cn1c(=O)c2sccc2n2c(=O)n(Cc3ccc(Cl)cc3)nc12,-2.34,0.89
CCCNC(=O)Cn1nc2n(Cc3ccco3)c(=O)c3sccc3n2c1=O,2.17,-0.94
Cc1ccc(F)cc1NC(=O)CSc1nc2ccccc2n2c(C)nnc12,2.37,1.62
O=S(=O)(c1ccc2nncn2c1)N(Cc1cc(F)cc(F)c1)c1ccc(F)c(F)c1,8.61,-4.86
O=C(CCc1nnc2c3cc(-c4ccc(F)cc4)nn3ccn12)N1CCC(Cc2ccccc2)CC1,6.97,-0.02
Cc1ccc(Sc2nccn3c(=O)n(CC(=O)Nc4c(C)cc(C)cc4C)nc23)c(C)c1,17.35,1.82
CC(C)c1nnc2c(=O)n(CC(=O)Nc3cccc(C#N)c3)c3ccccc3n12,14.89,2.48
